Source: PubChem BioAssay (NCATS)
Results filed as inconclusive are left out. A call without a number means that no potency is given here. Calls of active or inactive are those of the source. Unless noted, the call rests on the fitted dose curve.

What was measured:
[1] = Primary qHTS for Huh7 cytotoxicity: counterscreen for inhibitors of MERS-S pseudotyped particle cell entry (AID 1479147)
[2] = Primary qHTS for inhibitors of MERS-S pseudo-typed particle cell entry (AID 1479149); further: nearly all actives have a fitted effect of over 60% in size; further: potency means the concentration at half of the fitted maximal effect
[3] = Primary qHTS for Vero E6 cytotoxicity: counterscreen for inhibitors of SARS-S pseudo-typed particle cell entry (AID 1479150)
[4] = Primary qHTS for inhibitors of La Crosse Virus (LACV) - induced cell death in SH-SY5Y cells (AID 1508616; active means well fitted inhibition curve with a large enough effect;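 further: top concentration of the series differs between compounds; higher means more rescue of cells from virus-induced death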)
Outline: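 SH-SY5Y, 6000 cells/well; cpd via pin tool in DMSO; LACV 0.01 MOI; 6 d 37C 5% CO2; ATPLite, 5 min RT; luminescence normalized to ±virus DMSO controls.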

Row | SMILES | Potency [1] | Potency [2] | Potency [3] | Potency [4]
1 | O=C1[C@H](CC[C@H](O)c2ccc(F)cc2)[C@@H](c2ccc(O)cc2)N1c1ccc(F)cc1 | inactive | inactive | inactive | 
2 | CC(=O)O[C@@]12CO[C@@H]1C[C@H](O)[C@@]1(C)C(=O)[C@H](O)C3=C(C)[C@@H](OC(=O)[C@H](O)[C@@H](NC(=O)OC(C)(C)C)c4ccccc4)C[C@@](O)([C@@H](OC(=O)c4ccccc4)[C@H]21)C3(C)C | inactive | inactive | inactive | 
3 | CN1CCN(C2=Nc3cc(Cl)ccc3Nc3ccccc32)CC1 | inactive | inactive | inactive | 
4 | CN(C/C=C/C#CC(C)(C)C)Cc1cccc2ccccc12 | inactive | inactive | inactive | 
5 | CN(C)CCOC(C)(c1ccccc1)c1ccccn1 (configuration not stated) | inactive | inactive | inactive | 
6 | COCCCC/C(=N\OCCN)c1ccc(C(F)(F)F)cc1 | inactive | inactive | inactive | 
7 | NC12CC3CC(CC(C3)C1)C2 | inactive | inactive | inactive | 
8 | COc1ccc([C@@H]2Sc3ccccc3N(CCN(C)C)C(=O)[C@@H]2OC(C)=O)cc1 | inactive | inactive | inactive | 
9 | CC1(C)S[C@@H]2[C@H](NC(=O)[C@H](N)c3ccccc3)C(=O)N2[C@H]1C(=O)O | inactive | inactive | inactive | 
10 | Cc1nc2n(c(=O)c1CCN1CCC(c3noc4cc(F)ccc34)CC1)CCC[C@H]2O | inactive | inactive | inactive | 
11 | CCCN(CCc1cccs1)[C@H]1CCc2c(O)cccc2C1 | inactive | inactive | inactive | 
12 | Cc1cccc(Nc2ccccc2C(=O)O)c1C | inactive | inactive | inactive | 
13 | Cc1ccnc2c1NC(=O)c1cccnc1N2C1CC1 | inactive | inactive | inactive | 
14 | O=C1N=C(O)CN1/N=C/c1ccc(-c2ccc([N+](=O)[O-])cc2)o1 | inactive | inactive | inactive | 
15 | CC(C(=O)O)c1cccc(C(=O)c2ccccc2)c1 (configuration not stated) | inactive | inactive | inactive | 
16 | CS(=O)(=O)CCNCc1ccc(-c2ccc3ncnc(Nc4ccc(OCc5cccc(F)c5)c(Cl)c4)c3c2)o1 | inactive | inactive | inactive | 
17 | CC(C)(C(=O)O)c1ccc(C(O)CCCN2CCC(C(O)(c3ccccc3)c3ccccc3)CC2)cc1 (configuration not stated) | inactive | inactive | inactive | 
18 | CC(C)C1CCC(C(=O)N[C@H](Cc2ccccc2)C(=O)O)CC1 (some centres not stated) | inactive | inactive | inactive | 
19 | NS(=O)(=O)c1cc2c(cc1C(F)(F)F)NCNS2(=O)=O | inactive | inactive | inactive | 

Row | SMILES | Potency [1] | Potency [2] | Potency [3] | Potency [4]
20 | Cc1ccsc1C(=CCCN1CCC[C@@H](C(=O)O)C1)c1sccc1C | inactive | inactive | inactive | 
21 | COc1cc(NC(C)CCCN)c2ncccc2c1 (configuration not stated) | inactive | inactive | inactive | 
22 | O=C(c1ccccc1)c1ccc2n1CCC2C(=O)O (configuration not stated) | inactive | inactive | inactive | 
23 | O=C1CCc2ccc(OCCCCN3CCN(c4cccc(Cl)c4Cl)CC3)cc2N1 | inactive | 11.2 µM (active) | inactive | 
24 | CC(C)(C#N)c1cc(Cn2cncn2)cc(C(C)(C)C#N)c1 | inactive | inactive | inactive | 
25 | Cc1cn([C@H]2C[C@H](N=[N+]=[N-])[C@@H](CO)O2)c(=O)[nH]c1=O | inactive | inactive | inactive | 
26 | CC(C)NC[C@@H](O)COc1ccc(CC(N)=O)cc1 | inactive | inactive | inactive | 
27 | Cc1ccc(C(=O)c2cc(O)c(O)c([N+](=O)[O-])c2)cc1 | inactive | inactive | inactive | 
28 | COC(=O)N[C@H](C(=O)N[C@@H](Cc1ccccc1)[C@@H](O)CN(Cc1ccc(-c2ccccn2)cc1)NC(=O)[C@@H](NC(=O)OC)C(C)(C)C)C(C)(C)C | inactive | inactive | inactive | 
29 | CC(c1cc2ccccc2s1)N(O)C(N)=O (configuration not stated) | inactive | inactive | inactive | 
30 | CCCCS(=O)(=O)N[C@@H](Cc1ccc(OCCCCC2CCNCC2)cc1)C(=O)O | inactive | inactive | inactive | 
31 | CNS(=O)(=O)CCc1ccc2[nH]cc(C3CCN(C)CC3)c2c1 | inactive | inactive | inactive | 
32 | Cc1[nH]cnc1CN1CCc2c(c3ccccc3n2C)C1=O | inactive | inactive | inactive | 
33 | C=C(c1ccc(C(=O)O)cc1)c1cc2c(cc1C)C(C)(C)CCC2(C)C | inactive | inactive | inactive | 
34 | CCC1C(=O)OCC1Cc1cncn1C (configuration not stated) | inactive | inactive | inactive | 
35 | NC1[C@H]2CN(c3nc4c(cc3F)c(=O)c(C(=O)O)cn4-c3ccc(F)cc3F)C[C@@H]12 (some centres not stated) | inactive | inactive | inactive | 
36 | CCCCc1nc(Cl)c(CO)n1Cc1ccc(-c2ccccc2-c2nn[nH]n2)cc1 | inactive | inactive | inactive | 
37 | CC(N)C12CC3CC(CC(C3)C1)C2 (configuration not stated) | inactive | inactive | inactive | 
38 | Oc1cc(Cl)ccc1Oc1ccc(Cl)cc1Cl |  |  |  | inactive
